Screening data from PubChem.
PK Bst – Pyruvate Kinase. purified pyruvate kinase, luminescence ATP production; ribose 5-phosphate activator present at AC10. Potency, µM. hit rate 1.2% among 51,000; in the data active = potency below about 11 µM; inconclusive = mostly about 12 µM to 25 µM;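 the screen sought inhibitors and activators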;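 note: scaled between full activation by ribose 5 phosphate and full inhibition by luteolin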
15-hLO inh – qHTS Assay for Inhibitors of 15-hLO (15-human lipoxygenase); Polyunsaturated fatty acid lipoxygenase ALOX15 (Homo sapiens), P16050; purified 15hLO-1, xylenol orange hydroperoxide absorbance; Potency, µM (top dose mostly 57.1 µM), for inactives: at the highest dose activity change, negative = inhibition, hits mostly inhibitors; hit rate 1.4% among 74,000; AID 887, 2007; note: % is set by controls: 0 for no effect and ±100 for the full control effect; nearly all actives have a fitted effect of over 55% in size
Target sequence (P16050 whole entry, looked up): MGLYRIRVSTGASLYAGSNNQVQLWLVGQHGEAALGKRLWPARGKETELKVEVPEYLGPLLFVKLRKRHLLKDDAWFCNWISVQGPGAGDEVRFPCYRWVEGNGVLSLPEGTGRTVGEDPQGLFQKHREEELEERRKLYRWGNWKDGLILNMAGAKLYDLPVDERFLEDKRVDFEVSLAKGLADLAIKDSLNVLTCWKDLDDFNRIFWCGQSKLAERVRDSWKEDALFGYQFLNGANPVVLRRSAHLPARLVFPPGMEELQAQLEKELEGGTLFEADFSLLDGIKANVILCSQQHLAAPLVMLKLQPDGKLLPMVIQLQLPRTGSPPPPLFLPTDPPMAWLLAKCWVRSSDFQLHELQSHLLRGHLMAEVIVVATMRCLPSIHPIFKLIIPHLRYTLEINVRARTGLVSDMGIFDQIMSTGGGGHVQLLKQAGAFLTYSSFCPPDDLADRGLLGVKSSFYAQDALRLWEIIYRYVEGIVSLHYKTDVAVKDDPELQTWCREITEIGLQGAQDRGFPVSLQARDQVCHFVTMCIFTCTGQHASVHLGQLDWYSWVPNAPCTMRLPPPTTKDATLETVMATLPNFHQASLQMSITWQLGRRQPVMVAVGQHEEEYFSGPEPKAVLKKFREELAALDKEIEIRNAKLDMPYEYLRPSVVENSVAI
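Purified human 15hLO-1 (40 nM final) in 25 mM Hepes pH 7.5, 0.01% Triton X-100 was preincubated with compound 15 min at room temperature, then reacted 6 min with 50 uM arachidonic acid; hydroperoxide detected by Fe-XO, 573/405 nm absorbance ratio.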
GBA mod – Glucocerebrosidase. Potency, µM. purified enzyme, resorufin glucoside fluorescence (screen aimed at inhibitors), 20 min. hit rate 1.1% among 48,000; in the data active = potency below about 15 µM; inconclusive = mostly about 16 µM to 33 µM;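 note: the screen sought inhibitors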
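Normal human glucocerebrosidase (0.2 nM final) was assayed with resorufin β-D-glucopyranoside (30 uM final) in 50mM citric acid/KH2PO4, 10mM sodium taurocholate, 0.01% tween-20, pH 5.9. Compounds were titrated; fluorescence (Ex 548, Em 600) read after 20 min at RT.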
USP2a inh – qHTS Assay for Inhibitors of Ubiquitin-specific Protease USP2a | Ubiquitin carboxyl-terminal hydrolase 2 (Homo sapiens), O75604 | USP2a enzymatic assay, qHTS inhibition | hit rate 0.1% among 60,000 | AID 927, 2007 | Potency, µM (series often up to 38.3 µM), for the others: at the highest dose activity change, negative = inhibition, most hits filed as inhibitors; note: nearly all actives have a fitted effect of over 60% in size
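Coupled readout: USP2-cleaved Ub-PLA2 (20nM final) turns over NBD C6-HPC (20uM final), Ex 460nm/Em 535nm after 2.5 h, time-zero read flagging artifacts. Enzyme (20nM final, pH 8.0 Tris) given 30 min RT with compound first; NEM defines full inhibition.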
Tau filament bind – qHTS Assay for Tau Filament Binding. Microtubule-associated protein tau (Homo sapiens), P10636. recombinant tau filaments, thioflavin S fluorescence, 15 h; filaments grown with octadecylsulfate alongside compound. Potency, µM (highest dose often 57.1 µM), for the others: at the top dose activity change, negative = inhibition. hit rate 2% among 71,000;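 note: % is set by controls: 0 for no effect and ±100 for the full control effect; actives lower thioflavin S fluorescence by blocking filaments or displacing dye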
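His-tagged recombinant human tau (exons 2, 3 and 10 included), 1 uM, was induced to fibrillize by 30 uM sodium octadecylsulfate with compound present. After 15 h at 37 C, thioflavine S fluorescence (ex 450, em 510 nm) was read.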
Hsp90 Hop PPI – qHTS Assay for Disrupters of an Hsp90 Co-Chaperone Interaction. AlphaScreen TPR2A-His6 binding biotin-Hsp90 C-terminal peptide. Potency, µM (series often up to 57 µM), inactives show top-dose activity change, negative = inhibition. hit rate 0.44% among 71,000. AID 595, 2007; active = well fitted curve in either direction with a large enough effect; inconclusive = small, poorly fitted or top-dose-only effect, or another doubt; note: % is set by controls: 0 for no effect and ±100 for the full control effect
* marks the source's active call; other numbers are inactive results; i = inactive; ? = inconclusive; · = no result given; [ ] = dose if it differs, or a comment. Most compounds without a hit are left out; they make up all but 4.6% or so of the library. Unless noted, calls come from the whole dose curve; as a rule, active = well fitted curve in the direction sought with a large enough effect; inconclusive = small, poorly fitted or top-dose-only effect, or another doubt; inactive = no such curve, though single readings can be large; an effect the other way counts as inactive or inconclusive. Potency is the fitted concentration of half-maximal effect.

SMILES	PK Bst	15-hLO inh	GBA mod	USP2a inh	Tau filament bind	Hsp90 Hop PPI
Cc1cc(C(=O)CSc2nc3ccc(Cl)cc3[nH]2)c(C)n1C	·	25µM*	>77	23%	-15%	-11%
COc1ccc(-c2cc(C(F)(F)F)nc(N3CCN(C)CC3)n2)cc1	>57	?	·	21%	167%	-4%
COc1cccc(-c2nc(NCc3ccccc3)c3ccccc3n2)c1	·	-24%	·	116%	-5%	-7%
COc1cccc(NC(=O)C2CCN(S(C)(=O)=O)CC2)c1	>57	-3%	>77	-7%	11%	-1%
CCN(CC)c1ccc2c(Cl)c(Br)c(=O)oc2c1	i	?	·	?	i	25µM*
O=C(CSc1nc2ccccc2o1)c1ccc2c(c1)OCCO2	>57	-16%	14*	-3%	88%	1%
Cn1c(N2CCN(C(=O)NCc3ccccc3)CC2)nc2ccccc21	>57	13%	>77	0%	4%	-2%
Cn1c(NCc2c[nH]c3ccccc23)nc2ccccc21	·	-3%	>77	3%	45%	-5%
CCCCCCSC1=C(C#N)C(c2ccc(O)cc2)CC(=O)N1 (stereo unspecified)	>11	20µM*	?	-7%	44%	-6%
Cc1cc(C(=O)Nc2cnn(Cc3ccc(Cl)cc3Cl)c2)no1	9.2*	-9%	i	-23%	100%	-7%
CCOC(=O)[C@@H](O)Cc1cnc2ccccc2n1	·	-1%[11.4 µM]	·	·	5µM*	-2%[11 µM]
C=CCn1c(C)cc(C(=O)CSc2nc3ccccc3o2)c1C	i	-11%	>77	-3%	8%	4%
Cc1cc(NC(=O)c2ccccc2)sc1C	·	?	·	7%	-10%	-8%
Cc1noc(C)c1COC(=O)CCN1c2ccccc2Sc2ccccc21	·	-14%	>77	-2%	20µM*	15%
COc1ccccc1-c1cncnc1Nc1ccccc1	·	25µM*	·	26%	-5%	-3%
CN1CCN(C2=C(Cl)C(=O)N(C3CCCCC3)C2=O)CC1	>57	-14%	?	9%	16µM*	-5%
COc1ccc(C2C(C(=O)NCCN3CCOCC3)c3ccccc3C(=O)N2C2CCCCC2)cc1 (stereo unspecified)	>57	2%	14*	22%	5%	-6%
COc1ccccc1CNc1ncncc1-c1ccoc1	·	10µM*	·	38%	-8%	?
O=C1C(Cl)=C(NC2CCc3ccccc32)C(=O)c2ncccc21 (stereo unspecified)	·	-17%	·	·	25µM*	?
CCOC(=O)CN1CC23C=CC(O2)C(C(=O)NCc2ccc(F)cc2)C3C1=O (stereo unspecified)	·	-3%	·	·	-7%	-3%
CCN1CCN(c2cc(C)c3cc(NC(=O)c4ccncc4)ccc3n2)CC1	·	-7%	·	·	16µM*	-5%
CCCCc1c(C)nn(-c2nnc3c4ccccc4n(CC)c3n2)c1C	>57	39%	i	-8%	2µM*	-12%
COc1cc([C@H]2[C@@H]3CCCC[C@]3(O)CCN2CC(=O)Nc2ccc(C)cc2C)ccc1O	>57	4%	>77	39%	-11%	-7%
CN(C)c1ccc(-c2ccc3ncnc(N(C)Cc4ccco4)c3c2)cc1	·	-19%	·	110%	20µM*	6%
COc1ccccc1CNc1cc(-c2ccccc2OC)ncn1	·	-18%	·	20%	420%	7%
SMILES	PK Bst	15-hLO inh	GBA mod	USP2a inh	Tau filament bind	Hsp90 Hop PPI
CC(=O)C1=C(C)N=c2s/c(=C/c3ccc4c(c3)OCO4)c(=O)n2C1c1ccc(N(C)C)cc1 (stereo unspecified)	>57	-8%	>77	19%	4µM*	-26%
CN(C)/C=N/c1sc2c(c1C#N)CCC2	>57	?	>77	-2%	9%	-3%
Nc1c(N2CCOCC2)cc(Cl)c2nonc12	?	0%	>77	0%	?	-9%
CCCOc1ccc(S(=O)(=O)NCCCN2CCOCC2)c2ccccc12	>57	1%	?	20%	6%	-5%
Nn1c(Nc2ccccc2)nc2sc3c(c2c1=O)CCC3	·	-27%	·	26%	51%	-9%
Cc1ccc(N2CCN(S(=O)(=O)c3ccc(F)c(C)c3)CC2)c(C)c1	11*	-15%	>77	-8%	-10%	?
Cc1ccc(C(=O)CSc2nnc(-c3ccccc3N)n2C)cc1	>57	1%	>77	7%	-6%	-4%
CCC(C)[C@@H](C(=O)Nc1ccc2c(c1)OCO2)N1Cc2ccccc2C1=O (stereo partly specified)	·	-15%	·	·	25µM*	-4%[2.3 µM]
Cc1c(C2Nc3ccccc3NC3=C2C(=O)CC(C)(C)C3)cnn1C (stereo unspecified)	>26	-11%	>77	-3%	136%	2%
COc1ccc(C(=O)COC(=O)c2ccco2)cc1	3.1*	11%	>77	8%	-4%	0%
Cc1ccc(C(=O)NCc2ccc(Cl)cc2)o1	>57	4%	>77	6%	-1%	-1%
Cc1cc(N2CCN(C)CC2)nc2ccc(NC(=O)CCC(=O)NCCC3=CCCCC3)cc12	>57	6%	?	16%	4%	0%
CC(C)(C)n1ncc2c(=O)n(CC(=O)c3ccc(Cl)cc3)cnc21	·	-8%	>77	20%	-2%	4%
Cc1cc(N=Cc2c(O)n(-c3ccc4c(c3)OCO4)c(=O)c3ccccc23)ccn1	>57	-21%	11*	34%	145%	-20%
Cc1cc(C(=O)N2CCN(C/C=C/c3ccccc3)CC2)no1	>57	5%	>77	-5%	4%	-2%
c1ccc2c(c1)nc(-c1ccncc1)n1nnnc21	8.9*	9%	>77	-5%	0%	-3%
Cc1cccc(CNc2nc(-c3cccc(NS(C)(=O)=O)c3)nc3ccccc23)c1	·	-19%	·	?	40%	-9%
NC1=NC(c2cn(-c3ccccc3)nc2-c2cccs2)n2c(nc3ccccc32)N1 (stereo unspecified)	>57	4%	12*	17%	0%	-5%
COCc1nnc(NC(=O)c2ccc(NC(C)=O)cc2)s1	>57	1%	6.8*	-8%	-3%	-3%
CCNC(=O)c1cc2c(=O)n3cccc(C)c3nc2n(Cc2ccc(C)cc2)c1=N	>57	-5%	>77	15%	1.6µM*	-3%
CCOC(=O)C1CCCN(c2ccc(NC(=O)c3snc4c(=O)[nH]cnc34)cc2)C1 (stereo unspecified)	>57	11%	>77	25%	16µM*	-20%
CCc1ccc(C2C(C(C)=O)=C(C(=O)OC)Nc3nnnn32)cc1 (stereo unspecified)	>57	1%	i	·	1%	-4%
COc1nc(-c2ccccc2)ccc1-c1noc(-c2ccc(F)cc2)n1	>57	11%	>77	9%	0%	-5%
